High-throughput results: PubChem BioAssay, National Center for Advancing Translational Sciences (NCATS)
D1 PAM: human D1 dopamine receptor positive modulation. P21728. HEK293 TREx D1 cells, calcium flux, dopamine EC20 potentiation. potentiation, % at 10 µM. 360,000 tested, 0.036% active. AID 504651; in the data active = potentiation above about 30%; also: 0% is about no effect
TRHR enhancer: TRH receptor (human) allosteric enhancement | P34981 | TRHR cells, fluo-8 calcium fluorescence, EC20 TRH enhancement | enhancement, % at 2 µM | 360,000 tested, 0.66% active; in the data active = enhancement above about 30%; also: 0% is about no effect
Target sequence (P34981 whole entry, looked up): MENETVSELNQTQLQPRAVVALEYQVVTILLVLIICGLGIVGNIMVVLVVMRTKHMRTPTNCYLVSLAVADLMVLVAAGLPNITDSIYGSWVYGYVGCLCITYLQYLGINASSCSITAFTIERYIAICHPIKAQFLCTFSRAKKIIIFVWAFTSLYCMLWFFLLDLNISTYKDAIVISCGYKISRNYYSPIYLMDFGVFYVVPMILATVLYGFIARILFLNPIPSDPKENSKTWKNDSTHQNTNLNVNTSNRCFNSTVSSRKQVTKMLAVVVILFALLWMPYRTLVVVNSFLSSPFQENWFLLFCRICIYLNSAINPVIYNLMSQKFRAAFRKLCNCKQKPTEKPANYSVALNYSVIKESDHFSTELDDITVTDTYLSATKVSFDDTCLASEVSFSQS
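TRHR-expressing cells loaded with fluo-8 calcium dye were read kinetically (ex 480/em 530) during compound addition, then stimulated with an EC20 of TRH (10 nM final). Enhancement of the Gq-mediated intracellular calcium response was scored.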
D1 ag: activates the human D1 dopamine receptor; P21728; 360,000 tested, 1% active; HEK293 T-REx D1 cells, calcium flux, agonist mode; activation, % at 2 µM; also: 0% is about no effect
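Tetracycline-induced HEK293 TREx D1 cells, force-coupled to calcium signalling, were dye-loaded with a no-wash calcium kit. Compound was pin-added after a 10 s baseline. Fluorescence was read kinetically at 1 cycle/s for 180 s, with calcium rises flagged as agonism.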
TRHR ag: activates the human TRH receptor; AID 493084; TRHR cells, calcium flux fluo-8, FDSS agonist mode; 360,000 tested, 0.18% active; activation, % at 2 µM; P34981; also: 0% is about no effect
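TRHR-expressing cells loaded with fluo-8 calcium dye; 23 nL library compound pin-transferred, kinetic FDSS fluorescence (Ex 480/Em 530) recorded about 180 s for agonist-induced calcium release, before a 10 nM TRH EC20 addition for potentiator mode.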
D1 antag: human D1 dopamine receptor antagonism | P21728 | HEK293 TREx D1 cells, calcium flux, dopamine EC80; hits give low values | activity change, negative = inhibition, % at 10 µM | 360,000 tested, 3.2% active; in the data active = activity change below about -30%; also: % is scaled to controls: 0 for no effect and ±100 for the full control effect
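Tetracycline-induced HEK293 Trex D1 cells, force-coupled to calcium, dye-loaded; compounds added and read 180 s, then EC80 dopamine added and calcium flux tracked kinetically another 180 s.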
The depositor's hits bear a star; . = no result given. Only some compounds are listed: those with a hit (about 4.7% of all), similar ones and a draw of the others. Rule as the data show it, unless noted: active = activation above about 30%; inactive = the rest.

SMILES	D1 PAM	TRHR enhancer	D1 ag	TRHR ag	D1 antag
CCOC(=O)Cc1nnc(NC(=O)CSc2ccc(Cl)cc2)s1	-2.0	-2.8	9.7	0.8	-31.5*
Cc1ccc(CCNC(=O)C2CC(c3ccc(C(F)(F)F)cc3)=NO2)cc1 (configuration not stated)	-3.0	0.1	8.3	-0.1	-2.7
C#CCNC(=O)c1ccc(OCc2ccccc2)cc1Cl	-0.8	-1.9	9.9	-0.5	0.7
Cc1ccc(CCNC(=O)C2CC(c3cccc(F)c3)=NO2)cc1 (configuration not stated)	4.2	0.0	3.5	-1.2	-62.2*
Clc1ccc2c(NCc3ccccc3)ccnc2c1	-4.8	16.6	20.8	2.0	-37.5*
CC(C)N(CCNCC(O)COc1ccc(C(C)(C)c2ccccc2)cc1)C(C)C (configuration not stated)	-3.5	21.6	62.6*	1.6	-18.2
Cc1cc(NC(=O)c2cnn(-c3ccccc3)c2-n2cccc2)ccc1Br	-0.8	0.0	9.7	-2.1	-1.2
CN(C)c1cccc(/C=C(\C#N)c2ccccc2)c1	-0.1	16.5	-0.6	-0.7	-32.1*
O=C(Nc1ccc(F)c(F)c1)c1cc(S(=O)(=O)NCc2ccc3c(c2)OCO3)ccc1F	-1.4	-7.2	3.2	0.1	-16.5
CCCCOc1ccc(C2c3c(oc4ccccc4c3=O)C(=O)N2c2nc(C)c(C(=O)OCC)s2)cc1OC (configuration not stated)	-2.4	1.4	0.2	-0.2	-31.0*
Cc1ccc(C(=O)Nc2ccc(SC(F)F)cc2)s1	-5.1	-3.3	8.7	0.8	-33.8*
COc1ccccc1Cc1noc(COc2cccc(C)c2C)n1	-6.0	6.3	13.8	0.0	-78.0*
Cc1cc(N2CCN(S(=O)(=O)c3ccc(Br)cc3)CC2)n2ncnc2n1	-1.8	-3.3	1.7	-0.1	-18.2
S=C(NCc1ccccc1)NCc1ccccc1	1.6	4.2	16.6	-1.4	-51.6*
CC(=O)c1c(C)[nH]c(C(=O)N2CCc3ccccc3C2)c1C	-1.6	8.4	4.7	-0.4	5.4
Cc1ccc(N2C(=O)CSC2c2cccnc2)c(Cl)c1 (configuration not stated)	-0.7	-2.5	2.0	-1.3	-37.3*
COc1ccc(S(=O)(=O)N2CCCC(C(=O)NCCC(C)C)C2)cc1 (configuration not stated)	-8.2	3.0	5.0	-0.7	-30.3*
Cc1csc2nc(-c3cccc(NC(=O)c4cccc(F)c4)c3)cn12	0.9	14.5	-1.1	-0.5	3.1
Cc1ccc(-c2cc(C(F)(F)F)c(C#N)c(SCC(=O)Nc3ccccc3F)n2)cc1	-4.1	6.4	71.8*	18.0	-1.7
CN(C(=O)CC1C(=O)NCCN1Cc1cccc(C(F)(F)F)c1)C1CCOCC1 (configuration not stated)	-1.5	3.2	2.1	0.6	1.3
COc1cccc(/C=N/Nc2ncnc3c2[nH]c2ccc(C)cc23)c1OC	-7.4	-9.7	2.8	0.0	-34.0*
Cn1c(=O)oc2cc(S(=O)(=O)N3CCCC(C(=O)Nc4ccc(Br)cc4F)C3)ccc21 (configuration not stated)	1.2	-0.2	8.3	-2.6	-25.2
CCOc1cc(/C=N/NC(=O)CSc2nncn2C)ccc1OC(=O)c1ccc(Cl)cc1	-4.8	30.1*	-0.7	-0.5	-54.9*
Cc1ccc(C(=O)NC(C)c2ccc(F)cc2)cc1 (configuration not stated)	-1.2	2.7	0.8	-1.5	-17.0
COc1ccc(NC(=O)C(CC(=O)O)C(C)c2ccccc2)cc1 (configuration not stated)	4.6	-2.4	6.9	0.0	-39.3*
SMILES	D1 PAM	TRHR enhancer	D1 ag	TRHR ag	D1 antag
CC(C)CCNC(=O)CSCc1cnn(-c2ccccc2)c1-n1cccc1	-1.3	-4.8	-0.1	-0.3	0.7
N#CCc1c(C#N)c(N)nc(N2CCN(C=O)CC2)c1C#N	-2.5	-0.3	0.2	0.9	8.2
COc1ccc(N2Cc3cccc(C(=O)Nc4ccc(C)c(C)c4)c3C2=O)cc1	0.0	-0.2	1.0	0.2	6.0
Cc1nn2c(=O)cc(COC(=O)c3ccc(NC(=O)COc4ccc(Cl)cc4)cc3)nc2s1	-0.6	5.5	2.8	-0.8	-9.4
Cc1cccc(C(=O)N2CCN=C2SCc2ccc([N+](=O)[O-])cc2)c1	3.8	0.9	6.4	0.2	5.2
COc1ccc(-c2nnc3n2N(C(C)=O)C(c2ccc(Cl)c(Cl)c2)=C(C(C)=O)S3)cc1	-0.9	2.8	1.9	0.8	.
COc1cc(NS(=O)(=O)c2ccc(NC(=O)COc3ccc(Cl)cc3Cl)cc2)nc(OC)n1	-2.9	-5.3	1.7	0.2	-24.5
O=C1COc2ccc(S(=O)(=O)N3CCN(c4ccccc4)CC3)cc2N1	-6.2	1.5	3.2	0.2	2.6
COC(=O)c1ccc(Oc2c(C)oc3cc(OCc4cnn(-c5ccccc5)c4)ccc3c2=O)cc1	2.2	-1.6	3.8	1.8	3.8
CCn1nc([N+](=O)[O-])c(C(C#N)c2nc3cc(C(F)(F)F)ccc3s2)c(Cl)c1=O (configuration not stated)	4.8	13.3	3.5	-0.6	-38.0*
CC(C)(C)c1ccc(C(=O)NCCc2csc(-c3ccc(Cl)cc3)n2)cc1	4.0	-3.8	8.9	0.7	12.0
Cc1ccccc1NC1=C/C(=N\S(=O)(=O)c2cccs2)c2ccccc2C1=O	-1.6	-8.6	1.1	-0.3	10.7
CCCCN(Cc1ccccc1)C(=O)c1oc(=O)c2ccccc2c1-c1ccc(C)cc1	-2.1	-2.3	5.1	0.8	7.7
CCOC(=O)c1cc(S(=O)(=O)Nc2c(C)cc(C)cc2C)[nH]n1	4.0	-6.0	1.7	0.3	-3.2
CCn1nc(C(=O)NCC(c2cccs2)N2CCOCC2)c2ccccc2c1=O (configuration not stated)	-10.4	11.3	3.4	-1.2	-34.8*
COc1ccc(N(Cc2cccs2)C(=O)COc2cc(C)c(Cl)c(C)c2)cc1	-0.5	2.5	17.6	2.7	-8.2
CC(=O)c1cccc(NC(=O)CN2C(=O)CC(c3ccc(C)cc3C)=Nc3ccccc32)c1	0.3	3.3	-1.1	-0.5	6.9
CCC1CN(C(=O)C2CCN(S(=O)(=O)c3c(C)noc3/C=C/c3ccccc3F)CC2)c2cc(C)ccc2O1 (configuration not stated)	-2.0	-2.2	12.7	0.5	3.6
Cc1cc(C=O)c(C)n1-c1ccc(Oc2ccc([N+](=O)[O-])cn2)cc1	-2.6	-7.4	22.4	5.2	-53.2*
O/C=c1\ccc2cccc3nc(C(F)(F)F)nc1c23	-8.6	-5.2	17.3	7.9	-3.6
NC(=O)c1ccc(NCC2COc3ccccc3O2)c([N+](=O)[O-])c1 (configuration not stated)	-9.4	-1.0	7.7	-0.7	-37.0*
Cc1cc(C(F)(F)F)c(C#N)c(SCC(=O)Nc2nc3ccccc3s2)n1	17.4	-14.0	64.2*	17.1	5.2
